This passage reports activity (Tm shift, normalised) results from PubChem BioAssay AID651658 (Broad Institute, 2012).

Out of some 340,000 compounds screened, about 5,100 (1.5%) were called active. What follows is part of a selection rich in actives, with near analogues and random picks from the rest. Unmarked numbers belong to inactive results.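 The calls were made as follows: active = mean Tm shift, scaled 0 neutral to 100 positive control, at about 1.3% or above, every replicate too (limit read from the data); inconclusive = no clear call, values can overlap the other calls; inactive = the rest.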

Sequence of Fibroblast growth factor 22 (Homo sapiens) (Q9HCT0 whole entry, looked up): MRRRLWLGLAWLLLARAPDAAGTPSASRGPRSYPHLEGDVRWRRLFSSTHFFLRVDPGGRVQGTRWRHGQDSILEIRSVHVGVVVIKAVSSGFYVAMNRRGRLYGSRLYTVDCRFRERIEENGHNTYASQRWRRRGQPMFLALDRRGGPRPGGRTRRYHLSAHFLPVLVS

The experiment has as its target Fibroblast growth factor 22 (Homo sapiens) (UniProt Q9HCT0). Briefly: FGF22 ligand-induced thermal stabilization – biophysical, thermal shift, single point, FGF22 synaptogenesis inhibitor project, primary screen (AID 651658). The settings on record: recombinant FGF22 thermal shift, SYPRO orange fluorescence; at 9.99 µM; active compounds read high; percent of sucrose octasulfate shift, DMSO zero.
Regarding `CCCNC(=O)N(C)C[C@@H]1Oc2ncc(-c3cccc(C#N)c3)cc2C(=O)N([C@@H](C)CO)C[C@H]1C`, the activity (Tm shift, normalised) was 0.077%.

On to `O=C(N/N=C/c1ccc(OCc2ccccc2)cc1)c1ccc(O)cc1`, for which the activity (Tm shift, normalised) is 2.5% (active).

As for `O=C(NCC[C@H]1CC[C@@H](NC(=O)c2cnccn2)[C@H](CO)O1)Nc1ccc(Cl)cc1`, the activity (Tm shift, normalised) was 0.223%.

`C[C@@H]1CN([C@@H](C)CO)C(=O)c2cc(N(C)C)ccc2O[C@@H](C)CCCCO[C@H]1CN(C)C(=O)CCCN(C)C`: the activity (Tm shift, normalised) was -1.35%.

As to `Cc1ccc2[nH]c(=O)c(CC(=O)O)c(-c3ccccc3)c2c1`, the activity (Tm shift, normalised) is -0.089%.

Turning to `O=C(CN1CCOCC1)N1CC(=O)N2[C@H](C1)[C@H](c1ccc(/C=C/c3ccccc3)cc1)[C@@H]2CO`, the activity (Tm shift, normalised) is -0.125%.

Regarding `CN(C)C(=O)C[C@H]1C[C@@H]2c3cc(NC(=O)CC4CC4)ccc3O[C@@H]2[C@@H](CO)O1`, the activity (Tm shift, normalised) is -0.027%.

On to `CC(=O)Nc1ccc(/C=N/Nc2ccc(C(=O)c3c(C)cc4ccccn34)cc2[N+](=O)[O-])cc1`, for which the activity (Tm shift, normalised) was -0.063%.

For the molecule `CCn1c(-c2ccncc2)n[nH]c1=S`, the activity (Tm shift, normalised) was 0.117%.

As to `CC(C)NC(=O)N[C@H]1CC[C@H](CC(=O)N2CCCCC2)O[C@@H]1CO`, the activity (Tm shift, normalised) is 0.022%.

Turning to `COc1ccccc1-c1cnc2c(c1)C(=O)N([C@@H](C)CO)C[C@@H](C)[C@@H](CN(C)C(=O)c1cccnc1)O2`, the activity (Tm shift, normalised) was -0.285%.

Take `N#Cc1cnn2cc(CCN3CCOCC3)c(-c3ccc(F)cc3)nc12`: the activity (Tm shift, normalised) was 43.1% (active).

Consider `Cc1ccc(S(=O)(=O)N(C)C)cc1NC(=O)c1n[nH]c(=O)c2ccccc12`, for which the activity (Tm shift, normalised) was -0.104%.

Turning to `COc1cc(C(=O)Nn2c(CC(C)C)nc3ccccc3c2=O)cc(OC)c1OC`, the activity (Tm shift, normalised) is 0.375%.

Regarding `COc1ccccc1N(CC(=O)Nc1ccc(C(F)(F)F)cc1)S(C)(=O)=O`, the activity (Tm shift, normalised) was 43.3% (active).

For the molecule `C[C@H]1CN([C@@H](C)CO)C(=O)Cc2cc(NC(=O)Cn3cnnn3)ccc2O[C@H]1CN(C)Cc1ccc(C(=O)O)cc1`, the activity (Tm shift, normalised) was -0.049%.

Take `CC(C)NC(=O)N1C[C@@H]2[C@H](c3ccccc31)[C@H](CO)N2C(=O)c1ccccn1`: the activity (Tm shift, normalised) was 16.8% (active).

Regarding `Cc1ccccc1-c1ccc2c(c1)O[C@H](CN(C)C)[C@H](C)CN([C@@H](C)CO)S2(=O)=O`, the activity (Tm shift, normalised) is 0.074%.

Consider `C[C@H]1CN([C@@H](C)CO)S(=O)(=O)c2ccc(C#Cc3ccncc3)cc2O[C@@H]1CN(C)C(=O)Nc1ccc2c(c1)OCO2`, for which the activity (Tm shift, normalised) was 0.074%.

`Cc1ccc(S(=O)(=O)Nc2nc(C)cc(N/N=C/c3ccc(O)cc3)n2)cc1`: the activity (Tm shift, normalised) is 43.2% (active).

As to `Cc1ccc(C(C[N+](=O)[O-])c2c(C)cc3ccccn23)cc1` (stereo unspecified), the activity (Tm shift, normalised) is 43.8% (active).

`COc1cccc(S(=O)(=O)N2CCC3(CC2)CN[C@H](CO)c2c3c3ccc(OC)cc3n2C)c1`: the activity (Tm shift, normalised) is 0.197%.

As for `C[C@H](CO)N1C[C@H](C)[C@@H](CN(C)C(=O)Nc2ccc3c(c2)OCO3)Oc2ccc(NS(=O)(=O)c3ccc(Cl)cc3)cc2C1=O`, the activity (Tm shift, normalised) was 0.554%.

With `Cc1nonc1C1CCCN1Cc1nc(-c2ccc(F)cc2F)oc1C` (stereo unspecified), the activity (Tm shift, normalised) is 43.2% (active).

As for `O=C(NC[C@@H]1[C@@H](c2ccccc2)[C@H](CO)N1C(=O)Cc1cccnc1)C1CC1`, the activity (Tm shift, normalised) is -1.07%.

Regarding `COc1ccc(CCNC(=O)c2c(C)nn(-c3ccccc3)c2Cl)cc1`, the activity (Tm shift, normalised) is 0.155%.

`O=C(Nc1ccc(F)cc1)N1C[C@@H]2[C@H](c3ccccc31)[C@H](CO)N2Cc1ccccc1`: the activity (Tm shift, normalised) is -0.206%.

`C/C=C/c1ccc2c(c1)O[C@H](CN(C)C(=O)Cc1ccccn1)[C@H](C)CN([C@H](C)CO)S2(=O)=O`: the activity (Tm shift, normalised) was -0.272%.

For `O=c1c2c3c(sc2n(CCN2CCCC2)c(=O)n1Cc1ccccc1)CCCCC3`, the activity (Tm shift, normalised) was -0.07%.

Take `C[C@H](CO)N1C[C@H](C)[C@H](CN(C)CC2CCCC2)Oc2ncc(Br)cc2C1=O`: the activity (Tm shift, normalised) is -0.016%.

For `COC(=O)N/N=C/c1ccc(-c2ccc(Cl)c(Cl)c2)o1`, the activity (Tm shift, normalised) was -0.262%.

Consider `CC(=O)N1c2ccc(S(=O)(=O)N3CCC(C(=O)NCc4ccc(F)cc4)CC3)cc2CC1C` (stereo unspecified), for which the activity (Tm shift, normalised) is 1.48% (active).

On to `COc1ccc2c3c(n(C)c2c1)[C@@H](CO)NCC31CCN(CC2CCCC2)CC1`, for which the activity (Tm shift, normalised) was -0.076%.

With `COC(=O)C1=C(C)N(C)C(=O)NC1c1ccc([N+](=O)[O-])o1` (stereo unspecified), the activity (Tm shift, normalised) is 43.8% (active).

For `Cc1ccc2c(Cl)c(C(=O)Nc3nn[nH]n3)sc2c1`, the activity (Tm shift, normalised) was -0.027%.

Take `Cc1nnc(Nc2ccccc2F)s1`: the activity (Tm shift, normalised) was 0.041%.

Regarding `O=S(=O)(Nc1ccc2nc(N3CCOCC3)sc2c1)c1ccccc1`, the activity (Tm shift, normalised) was -0.216%.

Consider `CO[C@@H]1CC[C@H]2CCN(C)C(=O)[C@@H](C)CN(C)C(=O)c3cccc(C#N)c3OC[C@@H]1O2`, for which the activity (Tm shift, normalised) is -0.102%.

Take `S=C(Nc1ccc(Cl)cc1Cl)N1CCCC1`: the activity (Tm shift, normalised) is -0.146%.

In the case of `COc1ccc(NC(=O)N[C@H]2CC[C@@H](CCNC(=O)c3cc(Cl)cc(Cl)c3)O[C@H]2CO)cc1`, the activity (Tm shift, normalised) was 0.37%.

As for `CC(=O)N1[C@@H](CO)[C@H](c2ccccc2)[C@@H]1CN(C)C(=O)CN1CCOCC1`, the activity (Tm shift, normalised) was 0.01%.
